Hits are enriched below; roughly 4.1% of the tested compounds scored in any of these assays.
DAX1 inh-1 – DAX1 (NR0B1) inhibition, primary screen | HEK293T StAR-luciferase reporter, SF-1/DAX-1 repression relief | inhibition, % at 6.8 µM | hit rate 1.1% among 370,000;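 active = inhibition above the mean over all tested compounds plus 3 SD, cut at about 3.6% in these data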;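 also: higher inhibition means more luminescence from relief of DAX-1 repression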
DAX1 inh-2 – inhibitors of human orphan nuclear receptor DAX1 (NR0B1); HEK293 Gal4-DAX1 luciferase reporter, luminescence; inhibition, % at 6.75 µM; hit rate 0.99% among 340,000; P51843;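 active = inhibition above the mean over all tested compounds plus 3 SD, cut at about 4.2% in these data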;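 also: inhibition shows as a rise in luminescence from relieved DAX1 repression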
Target sequence (P51843 207-470 limits assumed): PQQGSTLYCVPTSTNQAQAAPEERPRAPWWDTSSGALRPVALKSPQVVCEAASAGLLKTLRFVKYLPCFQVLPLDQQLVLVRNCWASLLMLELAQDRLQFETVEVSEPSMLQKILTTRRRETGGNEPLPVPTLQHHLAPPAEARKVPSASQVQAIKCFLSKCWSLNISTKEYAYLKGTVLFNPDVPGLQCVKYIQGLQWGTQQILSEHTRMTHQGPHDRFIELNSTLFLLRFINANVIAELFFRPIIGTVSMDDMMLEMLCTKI
ssDAF-12 act – activates DAF-12 receptor from parasite S. stercoralis; activation, % at 6.8 µM; AID 652126; hit rate 1% among 370,000; HEK293 ssDAF-12/GRIP1 lit1-tk-luc reporter, luminescence; % of 3 µM dafachronic acid response;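 active = activation above the mean over all tested compounds plus 3 SD, cut at about 0.9% in these data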
hgDAF-12 ag – hgDAF-12 agonism, primary luciferase screen | AID 687014 | activation, % at 6.8 µM | HEK293 GAL4-hgDAF12 UAS-luciferase reporter, agonist luminescence; normalized to butyrate control | hit rate 1.8% among 370,000;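 active = activation above a cutoff set at the mean of all screened compounds plus 3 SD, cut at about 10% in these data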
hcDAF-12 act – activators of H. contortus DAF-12 nuclear receptor; HEK293 hcDAF-12 lit1-tk-luc reporter, luminescence; 0% DMSO, 100% Δ7-dafachronic acid; activation, % at 6.8 µM; hit rate 1.4% among 370,000;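 active = activation above the mean of all tested compounds plus 3 SD, cut at about 5.5% in these data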
Of the large screens only hits and unclear results are named; the others gave an inactive call.

CC(C)CNC(=O)CC1Oc2ccccc2NC1=O (configuration not stated)	none (no result: DAX1 inh-2)
Cc1cccc(NC(=O)CCc2nc3sc4c(c3c(=O)[nH]2)CCCC4)c1	none
O=C(NCCc1ccccc1F)c1ccc2c(c1)ncn2C1CCCCC1	none (no result: DAX1 inh-2)
CCOC(=O)c1csc(NC(=O)C2CCCN(S(=O)(=O)c3ccccc3)C2)n1 (configuration not stated)	none (no result: DAX1 inh-2)
Cc1nn(-c2ccccc2)c2sc(C(=O)NC3CCCC3)cc12	none (no result: DAX1 inh-2)
CCOc1ccc(N(CC(=O)Nc2ccc(C)cc2)S(=O)(=O)c2c(C)noc2C)cc1	none
O=C(NNC(=O)c1cnccn1)c1ccc(Cl)cc1	DAX1 inh-2 5.8
CC1C(=O)Nc2ccccc2N1C(=O)c1ccc(O)cc1 (configuration not stated)	none
CCOC(=O)c1cccc(NC(=O)/C=C/c2ccc3c(c2)OCO3)c1	none
CC(C)(C)NC(=O)C(c1cc2ccccc2o1)n1c(=O)c(-c2ccccc2)nc2ccccc21 (configuration not stated)	ssDAF-12 act 1.1 (no result: DAX1 inh-2)
O=C(NN1C(=O)C2C3C=CC(C4CC34)C2C1=O)c1ccccc1Cl (configuration not stated)	DAX1 inh-2 5.1
C/C(=N\NC(=O)c1ccccc1)c1ccc2c(c1)OCO2	DAX1 inh-2 5.2
c1ccc(Cn2c(SC3CCCCC3)nnc2-c2cccnc2)cc1	none (no result: DAX1 inh-2)
Cc1cccc(NC(=O)NCc2ccc3c(c2)OCO3)c1	DAX1 inh-1 4.4
Cc1ccc(NC(=S)NC(=O)c2ccc(-c3ccc(Cl)cc3)o2)c(O)c1	ssDAF-12 act 2.5
CC(C)(C)C1CCC(=NNC(=O)c2ccccc2-n2cccc2)CC1 (configuration not stated)	hcDAF-12 act 6.0
CC(C)C[C@H]1CNC(=O)C(=O)N1CC1CCN(CC2CCC(C(C)(C)C)CC2)CC1 (some centres not stated)	DAX1 inh-1 4.1
COc1ccc(NC(=S)Nn2cnnc2)cc1OC	DAX1 inh-2 6.4
CCC(=O)N=c1sc2c(OC)ccc(OC)c2n1C	none
COc1ccccc1C(=O)N/N=C(\C)CC(=O)Nc1ccc(Nc2ccccc2)cc1	none
COc1ccc(CN2C(=O)c3cccnc3C2=O)cc1S(=O)(=O)N1CC(C)CC(C)C1 (configuration not stated)	none
Cc1nc2ccc(S(=O)(=O)NCC(=O)NCc3ccc(F)cc3)cc2s1	none (no result: DAX1 inh-2)
COc1ccc(-c2nc3c4ccccc4ccn3c2Cc2ccc(C)cc2)cc1OC	hcDAF-12 act 6.3 (no result: DAX1 inh-2)
O=C(CSc1nc2nc(-c3cccs3)cc(C(F)(F)F)c2c(=O)[nH]1)C(F)(F)F	hgDAF-12 ag 13
COCc1cc(OC)nc(-c2csc(C)n2)n1	DAX1 inh-2 6.4
COC(=O)[C@]12C[C@H](CC(=O)NCCCN3CCCC3=O)C(=O)N(Cc3ccco3)C1=C[C@H](C1CCCC1)O[C@@H]2C	none (no result: DAX1 inh-2)
Cc1ccc(C)c(Cn2c3ccccc3c3cnn(CC(=O)NCCCN4CCCCC4)c(=O)c32)c1	none
COC(=O)c1cc(C(c2ccccc2O)C2CCC(C)(C)O2)n2ccccc12 (configuration not stated)	none (no result: DAX1 inh-2)
COc1ccc(COC[C@H](C)N2C[C@@H](C)[C@H](CN(C)S(=O)(=O)c3ccc(F)cc3)OCCCC[C@H](C)Oc3ccc(NC(=O)Nc4ccccc4)cc3C2=O)cc1	none (no result: DAX1 inh-1, DAX1 inh-2)
COc1ccc(OC)c(S(=O)(=O)N2CCC(C(=O)NCc3cccs3)CC2)c1	none (no result: DAX1 inh-2)
Nc1c(/C=C2\C=Nc3ccccc32)c(=O)nc2sc(CC(=O)N3CCOCC3)nn12	DAX1 inh-1 3.7
NNC(=O)CCn1nnc2ccccc21	none
COc1ccc(-n2c(SCC(=O)Nc3ccc(S(=O)(=O)Nc4nccs4)cc3)nnc2-c2ccccc2)cc1	none (no result: DAX1 inh-2)
Cc1c(CBr)[n+](=O)c2c(n1[O-])C(Br)CCC2Br (configuration not stated)	ssDAF-12 act 1.4
COc1ccc(-c2cc3c(=O)n(CC(=O)NCc4cccnc4)ncn3n2)cc1	DAX1 inh-1 3.8, hgDAF-12 ag 11, hcDAF-12 act 6.1
COc1cccc(C(=O)N2CCC[C@@H]2C(=O)N2CCC[C@H]2C(=O)NCc2ccccc2)c1	none (no result: DAX1 inh-2)
COCCN=C1S/C(=C\c2cc(C)n(-c3ccc(F)cc3F)c2C)C(=O)N1C	hcDAF-12 act 5.7 (no result: DAX1 inh-1, DAX1 inh-2)
O=C1NC[C@H](CCCCN2C[C@H](Cc3ccccc3)N(CC3CCCCC3)C(=O)C2=O)N(CCC2CCCCC2)C1=O	ssDAF-12 act 1.4 (no result: DAX1 inh-2)
CC(=O)C1=CCC(c2ccccc2)N(S(=O)(=O)c2ccccc2C)C1 (configuration not stated)	none (no result: DAX1 inh-2)
COc1cc(NC(=S)NCCc2ccccc2)c(OC)cc1NC(=O)C(C)C	ssDAF-12 act 1.9
CC(C)=CCC[C@H](C)C[C@@H]1Cc2[nH][nH]c(=O)c2[C@H](c2ccc(F)cc2)O1	none (no result: DAX1 inh-2)
O=C(Nc1ccccc1Br)C(=O)N1CCCC1	none

From PubChem BioAssay
